# Data reported in PubChem BioAssay (EPA / NIEHS).
# Results filed as inconclusive are left out. Active and inactive are the calls of the source. The calls were made as follows, unless noted: active = hit-call score of the fitted dose curve at least 0.9, where 1 is the maximum; inactive = score below 0.9.
# Tests used:
# [1] = ATG_CRE_CIS: Attagene CIS-FACTORIAL HepG2 Assay for human cAMP Responsive Element (CRE) binding protein 3 (AID 2282926); settings: HepG2 CRE cis-reporter, Attagene multiplexed mRNA; actives raise or lower the signal
# In short: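 Capillary electrophoresis of 6-FAM-labelled, HpaI-digested PCR products quantified reporter transcripts. These came from HepG2 transiently transfected with cis-element reporters and exposed to test chemicals for 24 hours, with DMSO defining baseline activity.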
# [2] = molecular target: Hepatocyte nuclear factor 3-beta (Homo sapiens) (UniProt Q9Y261); test: ATG_FoxA2_CIS: Attagene CIS-FACTORIAL HepG2 Assay for human Forkhead box A2 (FOXA2) (AID 2282942); settings: HepG2 cis-reporter transcription factor activity, 24 h; actives raise or lower the signal
# In short: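 Endogenous transcription factor activity was read in HepG2 cells carrying transiently transfected cis-promoter reporter units. After 24 h dosing, reporter mRNA was quantified by RT-PCR and capillary electrophoresis, and values fitted bidirectionally versus DMSO.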
# [3] = molecular target: Hypoxia-inducible factor 1-alpha (Homo sapiens) (UniProt Q16665); test: ATG_HIF1a_CIS: Attagene CIS-FACTORIAL HepG2 Assay for human Hypoxia Inducible Factor 1 (HIF1A) (AID 2282951); settings: HepG2 Attagene cis-factorial HIF1a reporter transcription; actives raise or lower the signal
# In short: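 Measures endogenous transcription-factor activity through cis-regulated reporter mRNA in HepG2. Cells dosed 24 h; transcripts quantified by RT-PCR with 6-FAM-labelled products separated by capillary electrophoresis; DMSO serves as negative control.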
# [4] = molecular target: Hepatocyte nuclear factor 6 (Homo sapiens) (UniProt Q9UBC0); test: ATG_HNF6_CIS: Attagene CIS-FACTORIAL HepG2 Assay for human Hepatocyte Nuclear Factor 6 (HNF6) (AID 2282952); settings: HepG2 Attagene cis-factorial HNF6 reporter transcription; actives raise or lower the signal
# In short: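 Activity values derive from bidirectional fitting against DMSO of reporter mRNA levels, measured by capillary electrophoresis of labelled RT-PCR products from HepG2 cells exposed 24 h.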
# [5] = molecular target: Heat shock factor protein 1 (Homo sapiens) (UniProt Q00613); test: ATG_HSE_CIS: Attagene CIS-FACTORIAL HepG2 Assay for human Heat Shock Transcription Factor 1 (HSE) (AID 2282953); settings: HepG2 HSE cis-reporter, Attagene RNA transcription; actives raise or lower the signal
# In short: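 Read-out: fluorescence of reporter-specific RT-PCR fragments separated by capillary electrophoresis. HepG2 carrying transfected cis-element reporter units; 24 h dosing; activity fitted in both directions relative to DMSO baseline.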
# [6] = ATG_RORE_CIS: Attagene CIS-FACTORIAL HepG2 Assay for human RAR-related Orphan Receptor Element (RORE) (AID 2282959); settings: HepG2 Attagene cis-factorial RORE reporter, mRNA; actives raise or lower the signal
# In short: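 Cells were HepG2 carrying transfected cis-regulated reporter constructs, dosed for 24 hours. Total RNA was reverse-transcribed and reporter cDNA amplified, fluorescently labeled and sized by capillary electrophoresis. Activity was fitted bidirectionally relative to DMSO.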
# [7] = ATG_TGFb_CIS: Attagene CIS-FACTORIAL HepG2 Assay for human Transforming Growth Factor (TGF) (AID 2282967); settings: HepG2 Attagene CIS TGFb reporter, mRNA transcription; actives raise or lower the signal
# In short: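 Readout: fluorescently labeled reporter cDNA fragments resolved by capillary electrophoresis after RT-PCR. Transfected HepG2 cells dosed for 24 h; endogenous TF activity at TGFB1-linked cis element; gain or loss fitted relative to DMSO.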
# [8] = molecular target: X-box-binding protein 1 (Homo sapiens) (UniProt P17861); test: ATG_Xbp1_CIS: Attagene CIS-FACTORIAL HepG2 Assay for human X-box Binding Protein 1 (XBP1) (AID 2282972); settings: HepG2 XBP1 cis-element reporter, Attagene multiplex; actives raise or lower the signal
# In short: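 Human hepatoma HepG2, cis-element reporter system, 24 h treatment; mRNA quantified by RT-PCR/CE fluorescence; fit relative to DMSO.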
# [9] = ATG_M_32_TRANS: Attagene TRANS-FACTORIAL HepG2 Assay for M32 Transcription Factor (Internal Marker) (AID 2282984; active = hit-call score of the fitted dose curve at least 0.9, where 1 is the maximum;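 also: transcript level of a background control reporter unit measured by RT-PCR and capillary electrophoresis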); settings: HepG2 Attagene TRANS M32 internal marker reporter
# In short: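 After 24 h dosing of transfected HepG2 cells, total RNA was reverse-transcribed, reporter sequences PCR-amplified, 6-FAM labelled by primer extension and HpaI-digested before capillary electrophoresis. Signal increase over DMSO was fitted.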
# [10] = molecular target: Transcriptional activator Myb (Homo sapiens) (UniProt P10242); test: ATG_Myb_CIS: Attagene CIS-FACTORIAL HepG2 Assay for human Myeloblastosis (Myb) Proto-Oncogene Transcription Factor (AID 2282986); settings: HepG2 Attagene CIS-FACTORIAL Myb reporter transcription; actives raise or lower the signal
# In short: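 Steps: transfect HepG2 with cis-regulated reporter units; dose with chemical for 24 h; isolate RNA, reverse-transcribe, PCR-amplify and FAM-label reporter sequences; digest with HpaI; resolve by capillary electrophoresis. Activity fitted in both directions relative to DMSO.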
# [11] = molecular target: Nuclear respiratory factor 1 (Homo sapiens) (UniProt Q16656); test: ATG_NRF1_CIS: Attagene CIS-FACTORIAL HepG2 Assay for human Nuclear Respiratory Factor 1 (NRF1) Orphan Gene (AID 2282987); settings: HepG2 NRF1 cis-element reporter, Attagene multiplex; actives raise or lower the signal
# In short: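 Fluorescence intensity of labelled reporter cDNA fragments, resolved by capillary electrophoresis, served as readout for NRF1 cis-element activity. Transiently transfected HepG2 cells were dosed for 24 hours; activity in either direction was fitted against DMSO negative control.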
# [12] = ATG_NFI_CIS: Attagene CIS-FACTORIAL HepG2 Assay for human Nuclear Factor I (NFI) (AID 2282989); settings: HepG2 cis-regulatory reporter, NFI response element transcription; actives raise or lower the signal
# In short: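 Read-out: reporter mRNA via RT-PCR plus capillary electrophoresis with fluorescence detection. Transiently transfected HepG2 (endogenous TF activity on cis promoters), 24 h compound exposure; gain or loss of signal fitted against DMSO.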
# [13] = molecular target: Myc proto-oncogene protein (Homo sapiens) (UniProt P01106); test: ATG_Myc_CIS: Attagene CIS-FACTORIAL HepG2 Assay for human Myelocytomatosis (Myc) Proto-Oncogene Transcription Factor (AID 2282990); settings: HepG2, Attagene cis-reporter transcription factor activity; actives raise or lower the signal
# In short: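 HepG2 cells transiently transfected with multiple cis-promoter-driven reporter transcription units, so endogenous TF activity is read. After 24 h compound exposure, reporter mRNA was quantified by RT-PCR, 6-FAM labelling, HpaI digestion and capillary electrophoresis; bidirectional fit versus DMSO.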
# [14] = ATG_NF_kB_CIS: Attagene CIS-FACTORIAL HepG2 Assay for human Nuclear Factor Kappa B (NF-kB) (AID 2282991); settings: HepG2 Attagene cis-factorial NF-kB reporter mRNA; actives raise or lower the signal
# In short: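 Endogenous transcription factor activity in HepG2 was captured via cis-regulated reporter constructs; after 24 h dosing, reporter mRNA was reverse-transcribed, amplified, fluorescently labelled and sized by capillary electrophoresis, with activity fitted bidirectionally relative to DMSO.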
# [15] = ATG_XTT_Cytotoxicity: Cytotoxicity Assessment in the Attagene TRANS-FACTORIAL HepG2 Assay (AID 2283584; active = hit-call score of the fitted dose curve at least 0.9, where 1 is the maximum;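 as to AC50: cells exposed to compound for 24 h before reading; active means loss of viability signal versus DMSO baseline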)
# In short: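 HepG2 human liver cells, transiently transfected with multiple GAL4-UAS reporter units, were dosed and read at 24 h by XTT as cell number. Loss of signal was fitted relative to DMSO negative control baseline.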
# [16] = ATG_M_32_CIS: Attagene CIS-FACTORIAL HepG2 Assay for M32 Transcription Factor (Internal Marker) (AID 2282949); settings: HepG2 Attagene cis-factorial M32 reporter, mRNA; actives raise or lower the signal;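 also: background control marker of the multiplexed CIS panel rather than a real target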
# In short: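 HepG2 transfectants (cis-regulated reporter transcription units) dosed 24 h. Reporter mRNA by RT-PCR plus CE, analysed as gain or loss relative to DMSO.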
# [17] = ATG_TAL_CIS: Attagene CIS-FACTORIAL HepG2 Assay for human TAL Basal Promoter (AID 2282966); settings: HepG2 Attagene cis-factorial TAL promoter reporter; actives raise or lower the signal;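 also: background control endpoint measuring basal TAL promoter reporter mRNA not a specific factor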
# In short: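 Transiently transfected HepG2 (cis-regulated reporter units), 24 h treatment, mRNA read by fluorescent CE after RT-PCR; bidirectional fit, DMSO baseline.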
# [18] = molecular target: Cellular tumor antigen p53 (Homo sapiens) (UniProt P04637); test: ATG_p53_CIS: Attagene CIS-FACTORIAL HepG2 Assay for human p53 Transcription Factor (AID 2282994); settings: HepG2 p53 cis-element reporter, Attagene mRNA; actives raise or lower the signal
# In short: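 Transiently transfected HepG2 (multiple cis reporter transcription units); exposure 24 h; reporter RNA via RT-PCR, 6-FAM extension, 2 h HpaI digest at 37 C, CE detection; DMSO baseline.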
# [19] = molecular target: Nuclear receptor subfamily 1 group I member 2 (Homo sapiens) (UniProt O75469); test: ATG_PXR_TRANS: Attagene TRANS-FACTORIAL HepG2 Assay for human Pregnane X Receptor (PXR) (AID 2283008; active = hit-call score of the fitted dose curve at least 0.9, where 1 is the maximum)
# In short: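 Transient HepG2 transfectants carrying multiplexed reporter transcription units; PXR activity read through a Gal4 chimera. 24 h exposure. RT-PCR/CE fluorescence; upward curve fit referenced to DMSO.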
# [20] = ATG_NRF2_ARE_CIS: Attagene CIS-FACTORIAL HepG2 Assay for human Nuclear Factor Erythroid 2 Related Factor 2 (NFR2) response to Antioxidant Response Elements (ARE) (AID 2282992); settings: HepG2 Attagene ARE/NRF2 reporter, transcription factor activity; actives raise or lower the signal
# In short: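 Fluorescence intensity of reporter-specific cDNA fragments, separated by capillary electrophoresis, reflects mRNA induction in transfected HepG2 cells at 24 h. Activity is fitted bidirectionally, DMSO serving as baseline.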
# Sequence of Nuclear receptor subfamily 1 group I member 2 (Homo sapiens) (O75469 whole entry, looked up, the tested form may be a part): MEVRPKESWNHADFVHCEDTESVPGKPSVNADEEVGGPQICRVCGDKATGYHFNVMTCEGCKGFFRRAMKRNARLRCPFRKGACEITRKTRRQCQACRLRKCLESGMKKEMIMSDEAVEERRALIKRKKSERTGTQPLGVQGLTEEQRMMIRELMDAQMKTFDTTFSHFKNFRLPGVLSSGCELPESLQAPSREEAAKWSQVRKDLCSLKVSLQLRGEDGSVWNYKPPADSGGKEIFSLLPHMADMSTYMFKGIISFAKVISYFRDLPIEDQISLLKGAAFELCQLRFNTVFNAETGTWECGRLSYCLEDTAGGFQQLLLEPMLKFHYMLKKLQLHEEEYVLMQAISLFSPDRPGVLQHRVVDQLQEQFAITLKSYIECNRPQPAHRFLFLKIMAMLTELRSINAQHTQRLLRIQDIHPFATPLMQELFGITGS
# Sequence of X-box-binding protein 1 (Homo sapiens) (P17861 whole entry, looked up): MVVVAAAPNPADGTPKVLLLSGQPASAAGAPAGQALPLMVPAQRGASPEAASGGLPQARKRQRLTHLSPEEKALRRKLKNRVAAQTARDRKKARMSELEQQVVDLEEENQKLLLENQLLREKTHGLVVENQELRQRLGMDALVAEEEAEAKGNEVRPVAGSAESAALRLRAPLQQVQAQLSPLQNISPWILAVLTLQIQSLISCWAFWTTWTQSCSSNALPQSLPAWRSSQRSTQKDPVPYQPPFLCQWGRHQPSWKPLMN
# Sequence of Nuclear respiratory factor 1 (Homo sapiens) (Q16656 whole entry, looked up, the tested form may be a part): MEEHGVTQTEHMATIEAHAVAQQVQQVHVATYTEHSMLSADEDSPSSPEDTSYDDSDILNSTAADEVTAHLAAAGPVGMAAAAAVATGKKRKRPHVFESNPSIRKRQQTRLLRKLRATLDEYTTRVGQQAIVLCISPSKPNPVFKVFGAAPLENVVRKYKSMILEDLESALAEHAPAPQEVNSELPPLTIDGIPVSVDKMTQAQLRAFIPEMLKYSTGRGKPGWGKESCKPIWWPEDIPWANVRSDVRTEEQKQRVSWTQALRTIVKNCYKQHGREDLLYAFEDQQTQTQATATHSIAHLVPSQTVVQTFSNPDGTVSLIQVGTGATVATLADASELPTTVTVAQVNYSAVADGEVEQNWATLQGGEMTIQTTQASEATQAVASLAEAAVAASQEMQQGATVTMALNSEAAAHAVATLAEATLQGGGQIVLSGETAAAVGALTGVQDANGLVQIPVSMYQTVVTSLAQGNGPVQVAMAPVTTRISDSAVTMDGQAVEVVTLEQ
# Sequence of Hepatocyte nuclear factor 3-beta (Homo sapiens) (Q9Y261 whole entry, looked up): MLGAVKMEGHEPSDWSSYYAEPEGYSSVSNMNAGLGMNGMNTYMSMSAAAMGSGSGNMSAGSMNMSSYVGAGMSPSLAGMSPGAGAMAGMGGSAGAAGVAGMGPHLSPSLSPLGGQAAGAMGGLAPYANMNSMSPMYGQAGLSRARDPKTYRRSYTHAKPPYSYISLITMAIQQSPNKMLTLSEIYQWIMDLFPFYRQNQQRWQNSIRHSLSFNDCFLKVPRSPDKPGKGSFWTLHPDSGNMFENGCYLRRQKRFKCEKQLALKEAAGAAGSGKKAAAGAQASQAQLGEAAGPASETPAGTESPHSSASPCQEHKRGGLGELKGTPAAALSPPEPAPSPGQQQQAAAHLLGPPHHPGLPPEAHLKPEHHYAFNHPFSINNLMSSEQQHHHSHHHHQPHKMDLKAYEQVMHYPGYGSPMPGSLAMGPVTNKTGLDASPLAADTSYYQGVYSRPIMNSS
# Sequence of Cellular tumor antigen p53 (Homo sapiens) (P04637 whole entry, looked up): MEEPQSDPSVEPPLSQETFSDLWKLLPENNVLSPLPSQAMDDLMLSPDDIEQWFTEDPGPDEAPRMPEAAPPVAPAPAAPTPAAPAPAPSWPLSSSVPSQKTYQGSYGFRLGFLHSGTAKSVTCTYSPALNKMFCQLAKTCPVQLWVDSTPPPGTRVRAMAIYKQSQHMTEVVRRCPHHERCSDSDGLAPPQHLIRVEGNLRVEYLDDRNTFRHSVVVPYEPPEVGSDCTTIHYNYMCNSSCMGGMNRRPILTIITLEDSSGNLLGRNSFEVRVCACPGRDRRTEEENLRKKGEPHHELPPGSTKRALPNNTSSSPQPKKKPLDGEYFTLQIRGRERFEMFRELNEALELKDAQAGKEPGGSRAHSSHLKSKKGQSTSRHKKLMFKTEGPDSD
# Sequence of Heat shock factor protein 1 (Homo sapiens) (Q00613 whole entry, looked up, the tested form may be a part): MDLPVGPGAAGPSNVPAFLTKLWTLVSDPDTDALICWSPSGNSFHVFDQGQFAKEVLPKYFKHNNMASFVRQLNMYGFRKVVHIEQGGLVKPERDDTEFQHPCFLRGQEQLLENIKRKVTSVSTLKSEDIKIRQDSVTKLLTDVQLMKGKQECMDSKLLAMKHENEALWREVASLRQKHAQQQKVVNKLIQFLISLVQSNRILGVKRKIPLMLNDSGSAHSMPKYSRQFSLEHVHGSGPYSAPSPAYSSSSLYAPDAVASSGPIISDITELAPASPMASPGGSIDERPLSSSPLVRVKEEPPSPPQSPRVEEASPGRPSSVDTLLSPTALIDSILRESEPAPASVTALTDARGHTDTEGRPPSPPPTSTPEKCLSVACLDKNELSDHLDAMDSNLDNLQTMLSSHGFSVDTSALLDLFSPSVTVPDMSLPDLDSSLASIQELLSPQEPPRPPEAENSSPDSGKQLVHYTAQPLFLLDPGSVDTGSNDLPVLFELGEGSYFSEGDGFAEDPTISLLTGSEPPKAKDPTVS
# Sequence of Hepatocyte nuclear factor 6 (Homo sapiens) (Q9UBC0 whole entry, looked up): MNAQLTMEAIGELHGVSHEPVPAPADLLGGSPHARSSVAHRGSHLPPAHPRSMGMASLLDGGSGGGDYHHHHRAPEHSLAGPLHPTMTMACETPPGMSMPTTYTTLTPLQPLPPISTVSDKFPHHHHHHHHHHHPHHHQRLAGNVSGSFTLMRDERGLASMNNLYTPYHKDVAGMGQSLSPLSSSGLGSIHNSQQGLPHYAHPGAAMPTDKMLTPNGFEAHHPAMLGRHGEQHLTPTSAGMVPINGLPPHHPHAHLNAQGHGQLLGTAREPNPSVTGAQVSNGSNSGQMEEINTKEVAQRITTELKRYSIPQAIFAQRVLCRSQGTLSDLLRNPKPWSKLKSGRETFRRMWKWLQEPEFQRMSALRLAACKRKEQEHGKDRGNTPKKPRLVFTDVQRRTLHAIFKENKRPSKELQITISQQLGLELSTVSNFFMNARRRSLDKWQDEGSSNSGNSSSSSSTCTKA
# Sequence of Hypoxia-inducible factor 1-alpha (Homo sapiens) (Q16665 whole entry, looked up): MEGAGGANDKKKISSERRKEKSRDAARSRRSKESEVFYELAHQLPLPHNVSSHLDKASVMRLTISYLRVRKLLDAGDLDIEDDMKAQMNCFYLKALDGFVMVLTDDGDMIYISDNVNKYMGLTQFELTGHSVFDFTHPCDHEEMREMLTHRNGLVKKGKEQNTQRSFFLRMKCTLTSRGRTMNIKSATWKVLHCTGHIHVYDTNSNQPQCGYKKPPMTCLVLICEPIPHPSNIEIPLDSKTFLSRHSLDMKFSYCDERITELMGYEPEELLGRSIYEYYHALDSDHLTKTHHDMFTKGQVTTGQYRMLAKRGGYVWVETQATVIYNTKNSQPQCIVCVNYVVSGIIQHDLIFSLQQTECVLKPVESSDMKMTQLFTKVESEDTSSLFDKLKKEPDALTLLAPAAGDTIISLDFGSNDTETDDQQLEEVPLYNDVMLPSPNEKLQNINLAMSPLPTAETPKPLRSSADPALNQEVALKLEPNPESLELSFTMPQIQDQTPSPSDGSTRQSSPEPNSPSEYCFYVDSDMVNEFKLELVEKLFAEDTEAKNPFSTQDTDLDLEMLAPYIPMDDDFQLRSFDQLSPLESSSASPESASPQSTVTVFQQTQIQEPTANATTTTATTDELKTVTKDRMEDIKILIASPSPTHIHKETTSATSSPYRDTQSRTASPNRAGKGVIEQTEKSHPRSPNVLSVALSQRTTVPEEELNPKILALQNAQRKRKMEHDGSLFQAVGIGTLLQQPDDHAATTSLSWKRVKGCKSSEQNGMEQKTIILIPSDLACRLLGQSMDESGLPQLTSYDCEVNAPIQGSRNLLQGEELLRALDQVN
# Sequence of Transcriptional activator Myb (Homo sapiens) (P10242 whole entry, looked up): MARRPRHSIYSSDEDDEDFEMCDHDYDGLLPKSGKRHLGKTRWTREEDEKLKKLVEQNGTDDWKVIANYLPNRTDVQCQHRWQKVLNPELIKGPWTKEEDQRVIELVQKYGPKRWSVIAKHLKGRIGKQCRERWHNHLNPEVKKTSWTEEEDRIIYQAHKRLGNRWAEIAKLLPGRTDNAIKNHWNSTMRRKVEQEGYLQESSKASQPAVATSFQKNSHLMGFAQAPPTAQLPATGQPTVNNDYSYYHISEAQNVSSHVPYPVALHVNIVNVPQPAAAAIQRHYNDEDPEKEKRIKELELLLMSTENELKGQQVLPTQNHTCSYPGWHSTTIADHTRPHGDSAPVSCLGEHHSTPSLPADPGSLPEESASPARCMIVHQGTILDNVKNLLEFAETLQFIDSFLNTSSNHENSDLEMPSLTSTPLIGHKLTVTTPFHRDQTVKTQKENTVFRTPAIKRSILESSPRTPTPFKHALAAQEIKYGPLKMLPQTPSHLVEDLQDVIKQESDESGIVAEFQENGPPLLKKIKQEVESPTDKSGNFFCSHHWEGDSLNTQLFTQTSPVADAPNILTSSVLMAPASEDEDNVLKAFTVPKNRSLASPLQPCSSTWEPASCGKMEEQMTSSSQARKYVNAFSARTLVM
# Sequence of Myc proto-oncogene protein (Homo sapiens) (P01106 whole entry, looked up): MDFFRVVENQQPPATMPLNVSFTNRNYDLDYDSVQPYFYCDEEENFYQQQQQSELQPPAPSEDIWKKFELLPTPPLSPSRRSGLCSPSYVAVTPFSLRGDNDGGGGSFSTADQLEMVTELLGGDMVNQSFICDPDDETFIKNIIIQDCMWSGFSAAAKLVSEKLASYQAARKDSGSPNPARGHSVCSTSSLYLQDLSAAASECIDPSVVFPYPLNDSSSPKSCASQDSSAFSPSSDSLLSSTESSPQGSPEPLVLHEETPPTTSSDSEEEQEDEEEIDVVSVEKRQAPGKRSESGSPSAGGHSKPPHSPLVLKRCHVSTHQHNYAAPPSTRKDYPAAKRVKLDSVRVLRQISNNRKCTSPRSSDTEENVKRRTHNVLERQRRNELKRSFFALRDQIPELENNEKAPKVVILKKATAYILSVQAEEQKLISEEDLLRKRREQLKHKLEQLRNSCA
smiles,measurement,setting,value
ClCCCCCCCl,outcome,[1],inactive
same,outcome,[2],inactive
same,outcome,[3],inactive
same,outcome,[4],inactive
same,outcome,[5],inactive
same,outcome,[6],inactive
same,outcome,[7],inactive
same,outcome,[8],inactive
same,outcome,[9],inactive
same,outcome,[10],inactive
same,outcome,[11],inactive
same,outcome,[12],inactive
same,outcome,[13],inactive
same,outcome,[14],inactive
same,outcome,[15],inactive
C=CCN(CC=C)C(=O)C(Cl)Cl,outcome,[1],inactive
same,outcome,[16],inactive
same,outcome,[3],inactive
same,outcome,[4],inactive
same,outcome,[5],inactive
same,outcome,[6],inactive
same,outcome,[17],inactive
same,outcome,[7],inactive
same,outcome,[8],inactive
same,outcome,[10],inactive
same,outcome,[11],inactive
same,outcome,[12],inactive
same,outcome,[13],inactive
same,outcome,[14],inactive
same,outcome,[18],inactive
same,outcome,[19],inactive
same,outcome,[15],inactive
c1ccc2c(c1)CCCC2,outcome,[1],inactive
same,outcome,[2],inactive
same,outcome,[16],inactive
same,outcome,[3],inactive
same,outcome,[4],inactive
same,outcome,[5],inactive
same,outcome,[6],inactive
same,outcome,[17],inactive
same,outcome,[7],inactive
same,outcome,[8],inactive
same,outcome,[9],inactive
same,outcome,[10],inactive
same,outcome,[11],inactive
same,outcome,[12],inactive
same,outcome,[13],inactive
same,outcome,[14],inactive
same,outcome,[20],inactive
same,outcome,[18],inactive
same,outcome,[15],inactive
CN1C[C@H](C(=O)N[C@]2(C)O[C@@]3(O)[C@@H]4CCCN4C(=O)[C@H](Cc4ccccc4)N3C2=O)C=C2c3cccc4[nH]cc(c34)C[C@H]21,outcome,[1],inactive
same,outcome,[2],inactive
same,outcome,[16],inactive
same,outcome,[3],inactive
same,outcome,[4],inactive
same,outcome,[5],inactive
same,outcome,[6],inactive
same,outcome,[17],inactive
same,outcome,[7],inactive
same,outcome,[8],inactive
same,outcome,[9],inactive
same,outcome,[10],inactive
same,outcome,[11],inactive
same,outcome,[12],inactive
same,outcome,[13],inactive
same,outcome,[14],inactive
same,AC50,[20],27 µM (active)
same,outcome,[18],inactive
same,AC50,[19],0.534 µM (active)
same,outcome,[15],inactive
C=CC(=O)OC,outcome,[1],inactive
same,outcome,[2],inactive
same,outcome,[16],inactive
same,outcome,[3],inactive
same,outcome,[4],inactive
same,outcome,[5],inactive
same,outcome,[6],inactive
same,outcome,[17],inactive
same,outcome,[7],inactive
same,outcome,[8],inactive
same,outcome,[9],inactive
same,outcome,[10],inactive
same,outcome,[11],inactive
same,outcome,[12],inactive
same,outcome,[13],inactive
same,outcome,[14],inactive
same,outcome,[20],inactive
same,outcome,[18],inactive
same,outcome,[15],inactive
CCNCC,outcome,[1],inactive
same,outcome,[2],inactive
same,outcome,[16],inactive
same,outcome,[3],inactive
same,outcome,[4],inactive
same,outcome,[5],inactive
same,outcome,[6],inactive
same,outcome,[17],inactive
same,outcome,[7],inactive
same,outcome,[8],inactive
same,outcome,[10],inactive
same,outcome,[11],inactive
same,outcome,[12],inactive
same,outcome,[13],inactive
same,outcome,[20],inactive
same,outcome,[15],inactive
CC(C)[C@@H](C(=O)O[C@@H](C#N)c1cccc(Oc2ccccc2)c1)c1ccc(Cl)cc1,outcome,[1],inactive
same,outcome,[16],inactive
same,outcome,[3],inactive
same,outcome,[4],inactive
same,outcome,[5],inactive
same,outcome,[6],inactive
same,outcome,[17],inactive
same,outcome,[7],inactive
same,outcome,[8],inactive
same,outcome,[9],inactive
same,outcome,[10],inactive
same,outcome,[11],inactive
same,outcome,[12],inactive
same,outcome,[13],inactive
same,outcome,[14],inactive
same,outcome,[18],inactive
same,AC50,[19],0.752 µM (active)
Oc1ccc(C2(c3ccc(O)cc3)c3ccccc3-c3ccccc32)cc1,AC50,[1],8.42 µM (active)
same,outcome,[16],inactive
same,AC50,[3],11.1 µM (active)
same,AC50,[4],16.8 µM (active)
same,AC50,[5],17.5 µM (active)
same,AC50,[6],18.6 µM (active)
same,outcome,[17],inactive
same,outcome,[7],inactive
same,AC50,[8],13.6 µM (active)
same,outcome,[9],inactive
same,outcome,[10],inactive
same,AC50,[11],19.1 µM (active)
same,AC50,[12],17.6 µM (active)
same,outcome,[13],inactive
same,outcome,[14],inactive
same,AC50,[18],17.2 µM (active)
same,AC50,[19],0.384 µM (active)
same,AC50,[15],34.9 µM (active)
